# Source: article PMC7862700, “An all-to-all approach to the identification of sequence-specific readers for epigenetic DNA modifications on cytosine”
# Legend:
# Assay in all cases: DAPPL (digital affinity profiling via proximity ligation, sequencing); 10 mM Tris-HCl pH 7.5, 50 mM NaCl, 1 mM DTT, 4% glycerol, room temperature, 30 min; GST-TFs on glutathione beads, 16-mer random dsDNA library, 0.1% formaldehyde crosslink after washing; high values mean tight binding
# FLI1 = target: T1, FLI1 (Homo sapiens, UniProt Q01543 1-452); settings: protein: recombinant; tags: N-terminal GST; dsDNA, one strand shown
# T1 sequence: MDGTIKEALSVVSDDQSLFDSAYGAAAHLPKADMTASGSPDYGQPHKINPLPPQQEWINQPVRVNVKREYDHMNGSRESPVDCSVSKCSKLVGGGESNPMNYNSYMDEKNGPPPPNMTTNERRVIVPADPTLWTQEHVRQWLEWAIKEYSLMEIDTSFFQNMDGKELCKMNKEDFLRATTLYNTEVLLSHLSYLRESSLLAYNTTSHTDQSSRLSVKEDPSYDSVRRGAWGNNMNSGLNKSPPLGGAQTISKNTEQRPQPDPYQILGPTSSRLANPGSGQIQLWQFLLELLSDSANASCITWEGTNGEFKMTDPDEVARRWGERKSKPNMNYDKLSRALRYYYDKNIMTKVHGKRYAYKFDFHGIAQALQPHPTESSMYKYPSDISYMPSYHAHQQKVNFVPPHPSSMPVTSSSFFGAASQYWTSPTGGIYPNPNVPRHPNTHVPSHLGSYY
# Outline: (§1)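 GST fusions of human transcription factors were expressed in yeast and captured with glutathione beads. Once given DNA barcodes and pooled alongside a tag-only sample, they were incubated for 30 min at room temperature with 200 nmole of a random double-stranded 16-mer DNA library in Tris/NaCl/DTT/glycerol buffer, then washed, crosslinked (0.1% formaldehyde), proximity-ligated, PCR-amplified and sequenced on an Illumina NextSeq500. The binding signal of each hexamer is its read frequency for a factor divided by its frequency for the tag-only sample.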
# ELK1 = target: T2, ELK1 (Homo sapiens, UniProt P19419 1-428); settings: protein: recombinant; tags: N-terminal GST; dsDNA, one strand shown
# T2 sequence: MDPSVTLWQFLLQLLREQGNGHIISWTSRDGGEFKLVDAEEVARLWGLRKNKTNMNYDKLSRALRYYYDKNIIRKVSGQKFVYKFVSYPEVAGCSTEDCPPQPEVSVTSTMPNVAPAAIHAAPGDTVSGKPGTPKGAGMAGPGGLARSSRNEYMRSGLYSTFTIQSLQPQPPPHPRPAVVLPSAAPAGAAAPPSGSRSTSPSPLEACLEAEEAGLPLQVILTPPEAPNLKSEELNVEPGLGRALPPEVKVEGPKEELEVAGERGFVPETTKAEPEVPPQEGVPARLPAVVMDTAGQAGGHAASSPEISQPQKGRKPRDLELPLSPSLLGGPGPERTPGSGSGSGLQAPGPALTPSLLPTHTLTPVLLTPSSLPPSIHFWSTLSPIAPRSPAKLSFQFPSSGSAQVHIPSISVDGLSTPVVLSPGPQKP
# Outline: as §1
# GABPA = target: T3, GABPA (Homo sapiens, UniProt Q06546 1-454); settings: protein: recombinant; tags: N-terminal GST; dsDNA, one strand shown
# T3 sequence: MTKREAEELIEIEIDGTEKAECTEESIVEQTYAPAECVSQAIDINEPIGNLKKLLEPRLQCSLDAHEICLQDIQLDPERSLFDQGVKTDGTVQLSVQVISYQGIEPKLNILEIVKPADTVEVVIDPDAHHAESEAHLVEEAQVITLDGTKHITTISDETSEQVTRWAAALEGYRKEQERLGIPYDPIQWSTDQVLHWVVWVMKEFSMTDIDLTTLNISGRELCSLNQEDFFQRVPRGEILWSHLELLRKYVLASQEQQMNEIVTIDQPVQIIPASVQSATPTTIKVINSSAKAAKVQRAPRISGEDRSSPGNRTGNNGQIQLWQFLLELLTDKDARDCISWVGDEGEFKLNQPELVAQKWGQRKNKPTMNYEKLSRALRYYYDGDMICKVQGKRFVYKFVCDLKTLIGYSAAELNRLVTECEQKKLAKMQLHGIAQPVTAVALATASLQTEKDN
# Outline: as §1
# ERG = target: T4, ERG (Homo sapiens, UniProt P11308 1-479); settings: protein: recombinant; tags: N-terminal GST; dsDNA, one strand shown
# T4 sequence: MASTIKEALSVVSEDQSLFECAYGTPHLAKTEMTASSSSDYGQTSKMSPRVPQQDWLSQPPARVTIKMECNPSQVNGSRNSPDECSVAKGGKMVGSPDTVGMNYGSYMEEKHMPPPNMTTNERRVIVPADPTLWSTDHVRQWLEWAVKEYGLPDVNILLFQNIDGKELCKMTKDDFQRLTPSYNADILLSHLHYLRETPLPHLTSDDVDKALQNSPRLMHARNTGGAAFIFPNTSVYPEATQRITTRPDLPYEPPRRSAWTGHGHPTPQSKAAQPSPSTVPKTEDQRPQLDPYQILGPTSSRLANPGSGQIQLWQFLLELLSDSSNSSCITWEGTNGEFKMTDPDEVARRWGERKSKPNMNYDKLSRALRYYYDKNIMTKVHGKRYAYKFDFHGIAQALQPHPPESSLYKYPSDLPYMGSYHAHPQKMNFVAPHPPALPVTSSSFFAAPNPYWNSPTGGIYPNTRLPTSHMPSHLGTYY
# Outline: as §1
# ELF1 = ELF1 (Homo sapiens, UniProt P32519 1-619); settings: protein: recombinant; tags: N-terminal GST; dsDNA, one strand shown
# Outline: as §1
# EHF = target: T5, EHF (Homo sapiens, UniProt Q9NZC4 1-300); settings: protein: recombinant; tags: N-terminal GST; dsDNA, one strand shown
# T5 sequence: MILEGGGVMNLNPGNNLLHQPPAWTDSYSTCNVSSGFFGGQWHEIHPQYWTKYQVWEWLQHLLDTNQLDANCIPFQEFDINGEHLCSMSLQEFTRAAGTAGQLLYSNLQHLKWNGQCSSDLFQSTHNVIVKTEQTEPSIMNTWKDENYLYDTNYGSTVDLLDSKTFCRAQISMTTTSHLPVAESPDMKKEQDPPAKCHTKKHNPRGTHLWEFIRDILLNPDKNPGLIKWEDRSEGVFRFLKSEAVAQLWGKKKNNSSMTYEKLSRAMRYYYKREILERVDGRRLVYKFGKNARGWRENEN
# Outline: as §1
# SPI1 = SPI1 (Homo sapiens, UniProt P17947 1-270); settings: protein: recombinant; tags: N-terminal GST; dsDNA, one strand shown
# Outline: as §1
# SPIB = SPIB (Homo sapiens, UniProt Q01892 1-262); settings: protein: recombinant; tags: N-terminal GST; dsDNA, one strand shown
# Outline: as §1
# ELK3 = target: T6, ELK3 (Homo sapiens, UniProt P41970 1-407); settings: protein: recombinant; tags: N-terminal GST; dsDNA, one strand shown
# T6 sequence: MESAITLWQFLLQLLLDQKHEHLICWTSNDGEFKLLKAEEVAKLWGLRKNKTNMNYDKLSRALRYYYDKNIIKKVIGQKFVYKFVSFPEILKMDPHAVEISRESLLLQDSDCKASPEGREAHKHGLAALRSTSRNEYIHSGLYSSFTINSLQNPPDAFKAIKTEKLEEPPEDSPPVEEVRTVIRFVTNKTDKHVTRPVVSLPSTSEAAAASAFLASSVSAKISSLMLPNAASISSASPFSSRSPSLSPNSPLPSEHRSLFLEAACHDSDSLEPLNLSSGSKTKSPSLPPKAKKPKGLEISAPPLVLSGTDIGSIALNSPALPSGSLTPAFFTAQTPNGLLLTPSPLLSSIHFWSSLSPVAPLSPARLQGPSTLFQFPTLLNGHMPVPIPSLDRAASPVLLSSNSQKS
# Outline: as §1
# FEV = target: T7, FEV (Homo sapiens, UniProt Q99581 1-238); settings: protein: recombinant; tags: N-terminal GST; dsDNA, one strand shown
# T7 sequence: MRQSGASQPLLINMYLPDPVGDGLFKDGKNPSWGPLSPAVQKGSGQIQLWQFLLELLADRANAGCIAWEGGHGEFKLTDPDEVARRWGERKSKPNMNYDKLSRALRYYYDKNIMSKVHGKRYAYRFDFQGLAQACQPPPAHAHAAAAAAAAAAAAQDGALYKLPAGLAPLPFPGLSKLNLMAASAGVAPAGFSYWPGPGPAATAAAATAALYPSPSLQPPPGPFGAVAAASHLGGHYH
# Outline: as §1
# ETV5 = ETV5 (Homo sapiens, UniProt P41161 1-510); settings: protein: recombinant; tags: N-terminal GST; dsDNA, one strand shown
# Outline: as §1
# HSF1 = HSF1 (Homo sapiens, UniProt Q00613 1-529); settings: protein: recombinant; tags: N-terminal GST; chain copies: 3; dsDNA, one strand shown
# Outline: as §1
# SPIC = target: T8, SPIC (Homo sapiens, UniProt Q8N5J4 1-248); settings: protein: recombinant; tags: N-terminal GST; dsDNA, one strand shown
# T8 sequence: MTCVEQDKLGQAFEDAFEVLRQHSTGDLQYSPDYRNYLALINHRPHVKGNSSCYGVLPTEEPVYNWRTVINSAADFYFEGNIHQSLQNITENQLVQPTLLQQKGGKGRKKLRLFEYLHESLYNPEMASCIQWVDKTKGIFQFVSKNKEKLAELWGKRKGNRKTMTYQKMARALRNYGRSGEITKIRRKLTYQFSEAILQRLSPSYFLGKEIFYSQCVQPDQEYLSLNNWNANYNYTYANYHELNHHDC
# Outline: as §1
# ELF4 = ELF4 (Homo sapiens, UniProt Q99607 1-663); settings: protein: recombinant; tags: N-terminal GST; dsDNA, one strand shown
# Outline: as §1
# ELK4 = target: T9, ELK4 (Homo sapiens, UniProt P28324-2 1-405); settings: protein: recombinant; tags: N-terminal GST; dsDNA, one strand shown
# T9 sequence: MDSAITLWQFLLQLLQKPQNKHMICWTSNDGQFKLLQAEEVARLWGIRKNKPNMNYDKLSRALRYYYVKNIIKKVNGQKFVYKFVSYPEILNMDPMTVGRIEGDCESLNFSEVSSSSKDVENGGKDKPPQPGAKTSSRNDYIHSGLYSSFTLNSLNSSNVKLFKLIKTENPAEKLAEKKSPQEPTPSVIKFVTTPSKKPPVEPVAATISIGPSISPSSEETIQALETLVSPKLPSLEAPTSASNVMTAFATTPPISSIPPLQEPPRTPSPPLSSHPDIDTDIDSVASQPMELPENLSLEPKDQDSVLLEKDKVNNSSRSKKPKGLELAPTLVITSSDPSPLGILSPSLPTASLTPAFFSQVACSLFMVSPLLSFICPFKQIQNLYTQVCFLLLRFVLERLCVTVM
# Outline: as §1
# ETV2 = target: T10, ETV2 (Homo sapiens, UniProt O00321 1-342); settings: protein: recombinant; tags: N-terminal GST; dsDNA, one strand shown
# T10 sequence: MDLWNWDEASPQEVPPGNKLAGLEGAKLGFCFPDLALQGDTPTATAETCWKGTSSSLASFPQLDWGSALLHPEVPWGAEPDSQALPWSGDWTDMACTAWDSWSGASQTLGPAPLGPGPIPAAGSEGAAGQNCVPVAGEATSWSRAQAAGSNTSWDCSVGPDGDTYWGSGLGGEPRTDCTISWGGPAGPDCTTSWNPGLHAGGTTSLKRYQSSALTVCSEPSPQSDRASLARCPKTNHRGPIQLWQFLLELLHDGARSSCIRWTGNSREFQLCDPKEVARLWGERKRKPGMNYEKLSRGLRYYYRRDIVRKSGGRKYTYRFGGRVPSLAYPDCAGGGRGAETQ
# Outline: as §1
# ELF3 = target: T11, ELF3 (Homo sapiens, UniProt P78545 1-371); settings: protein: recombinant; tags: N-terminal GST; dsDNA, one strand shown
# T11 sequence: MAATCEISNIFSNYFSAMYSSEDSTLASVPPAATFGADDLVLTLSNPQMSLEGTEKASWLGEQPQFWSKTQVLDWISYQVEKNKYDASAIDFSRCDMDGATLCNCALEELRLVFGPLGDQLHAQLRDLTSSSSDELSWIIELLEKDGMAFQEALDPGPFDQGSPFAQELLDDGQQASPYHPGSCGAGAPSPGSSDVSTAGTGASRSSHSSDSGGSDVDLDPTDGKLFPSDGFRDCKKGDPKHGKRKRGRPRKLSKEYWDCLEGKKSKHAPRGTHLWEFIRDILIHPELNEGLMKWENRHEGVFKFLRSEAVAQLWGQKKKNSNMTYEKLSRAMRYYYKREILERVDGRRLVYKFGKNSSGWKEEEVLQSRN
# Outline: as §1
# CRX = CRX (Homo sapiens, UniProt O43186 1-299); settings: protein: recombinant; tags: N-terminal GST; dsDNA, one strand shown
# Outline: as §1
# ETV1 = ETV1 (Homo sapiens, UniProt P50549 1-477); settings: protein: recombinant; tags: N-terminal GST; dsDNA, one strand shown
# Outline: as §1
# Sequence of HSF1 (Q00613 whole entry): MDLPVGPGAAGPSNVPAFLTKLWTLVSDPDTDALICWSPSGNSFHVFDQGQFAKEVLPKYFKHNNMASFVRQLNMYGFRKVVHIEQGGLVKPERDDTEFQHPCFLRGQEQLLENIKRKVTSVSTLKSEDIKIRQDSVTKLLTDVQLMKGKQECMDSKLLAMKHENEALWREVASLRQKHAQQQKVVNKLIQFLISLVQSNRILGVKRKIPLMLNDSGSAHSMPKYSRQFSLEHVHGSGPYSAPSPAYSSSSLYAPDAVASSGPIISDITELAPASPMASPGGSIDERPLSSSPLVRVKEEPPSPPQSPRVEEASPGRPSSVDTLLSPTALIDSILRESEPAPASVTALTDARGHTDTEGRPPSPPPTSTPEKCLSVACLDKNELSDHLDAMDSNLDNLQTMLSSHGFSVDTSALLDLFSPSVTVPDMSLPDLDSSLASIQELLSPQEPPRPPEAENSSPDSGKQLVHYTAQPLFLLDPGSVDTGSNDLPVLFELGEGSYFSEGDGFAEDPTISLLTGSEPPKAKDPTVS
# Sequence of ELF4 (Q99607 whole entry): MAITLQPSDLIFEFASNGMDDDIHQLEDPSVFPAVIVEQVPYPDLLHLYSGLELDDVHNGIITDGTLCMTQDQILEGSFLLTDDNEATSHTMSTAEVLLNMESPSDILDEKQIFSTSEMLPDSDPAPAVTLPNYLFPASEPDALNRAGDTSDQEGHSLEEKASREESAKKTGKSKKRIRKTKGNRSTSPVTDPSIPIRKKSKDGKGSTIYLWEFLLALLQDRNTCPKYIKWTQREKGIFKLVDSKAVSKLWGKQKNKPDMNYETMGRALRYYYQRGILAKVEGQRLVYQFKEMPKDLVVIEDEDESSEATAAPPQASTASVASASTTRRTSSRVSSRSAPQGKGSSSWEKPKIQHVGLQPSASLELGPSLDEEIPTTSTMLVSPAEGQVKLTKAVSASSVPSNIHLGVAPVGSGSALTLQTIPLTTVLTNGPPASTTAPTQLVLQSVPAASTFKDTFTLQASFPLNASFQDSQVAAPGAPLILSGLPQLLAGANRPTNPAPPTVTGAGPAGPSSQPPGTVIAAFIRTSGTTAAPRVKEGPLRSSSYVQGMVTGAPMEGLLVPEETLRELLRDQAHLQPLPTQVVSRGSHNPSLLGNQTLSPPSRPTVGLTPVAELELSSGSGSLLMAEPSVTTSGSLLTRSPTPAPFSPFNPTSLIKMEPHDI
# Sequence of SPIB (Q01892 whole entry): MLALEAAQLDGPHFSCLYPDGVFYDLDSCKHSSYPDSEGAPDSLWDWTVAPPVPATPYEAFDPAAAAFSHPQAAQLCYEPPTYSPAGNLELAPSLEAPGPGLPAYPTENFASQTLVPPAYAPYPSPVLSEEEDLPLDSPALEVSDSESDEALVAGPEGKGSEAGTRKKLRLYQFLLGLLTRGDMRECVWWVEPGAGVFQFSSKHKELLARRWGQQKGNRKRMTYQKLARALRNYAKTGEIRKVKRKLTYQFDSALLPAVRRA
# Sequence of ETV1 (P50549 whole entry): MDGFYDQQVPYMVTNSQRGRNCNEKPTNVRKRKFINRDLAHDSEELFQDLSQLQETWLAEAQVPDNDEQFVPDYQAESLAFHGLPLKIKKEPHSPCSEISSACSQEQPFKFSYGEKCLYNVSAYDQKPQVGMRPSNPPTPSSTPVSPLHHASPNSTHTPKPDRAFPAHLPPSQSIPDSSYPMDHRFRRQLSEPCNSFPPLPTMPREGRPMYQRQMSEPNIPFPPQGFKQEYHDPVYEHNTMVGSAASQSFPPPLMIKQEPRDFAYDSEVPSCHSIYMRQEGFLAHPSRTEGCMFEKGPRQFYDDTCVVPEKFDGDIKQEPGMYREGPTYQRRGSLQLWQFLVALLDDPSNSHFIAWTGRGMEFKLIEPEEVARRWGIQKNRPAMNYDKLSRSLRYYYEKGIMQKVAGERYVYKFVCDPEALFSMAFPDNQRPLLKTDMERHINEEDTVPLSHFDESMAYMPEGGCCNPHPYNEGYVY
# Sequence of ELF1 (P32519 whole entry): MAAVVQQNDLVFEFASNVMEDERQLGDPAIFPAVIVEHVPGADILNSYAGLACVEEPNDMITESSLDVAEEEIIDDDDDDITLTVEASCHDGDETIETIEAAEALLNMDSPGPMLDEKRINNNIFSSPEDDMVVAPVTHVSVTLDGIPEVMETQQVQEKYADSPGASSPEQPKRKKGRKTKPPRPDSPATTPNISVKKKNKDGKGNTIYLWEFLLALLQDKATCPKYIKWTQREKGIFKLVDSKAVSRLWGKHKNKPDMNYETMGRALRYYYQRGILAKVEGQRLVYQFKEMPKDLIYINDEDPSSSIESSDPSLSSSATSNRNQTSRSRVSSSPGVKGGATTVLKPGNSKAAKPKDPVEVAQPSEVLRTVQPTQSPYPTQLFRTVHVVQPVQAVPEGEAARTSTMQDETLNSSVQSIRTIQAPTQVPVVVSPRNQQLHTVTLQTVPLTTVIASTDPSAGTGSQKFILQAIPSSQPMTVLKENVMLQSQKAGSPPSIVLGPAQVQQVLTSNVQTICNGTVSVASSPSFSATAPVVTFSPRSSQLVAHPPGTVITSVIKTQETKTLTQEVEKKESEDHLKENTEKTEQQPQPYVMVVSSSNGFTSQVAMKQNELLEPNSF
# Sequence of CRX (O43186 whole entry): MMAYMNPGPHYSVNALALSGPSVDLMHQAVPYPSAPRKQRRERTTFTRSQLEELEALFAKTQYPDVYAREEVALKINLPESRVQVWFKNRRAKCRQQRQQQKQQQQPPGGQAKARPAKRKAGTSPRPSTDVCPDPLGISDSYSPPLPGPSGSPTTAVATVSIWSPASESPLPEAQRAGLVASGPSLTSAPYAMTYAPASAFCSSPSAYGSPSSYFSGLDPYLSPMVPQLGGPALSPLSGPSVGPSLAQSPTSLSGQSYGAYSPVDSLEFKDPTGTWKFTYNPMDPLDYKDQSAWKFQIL
# Sequence of ETV5 (P41161 whole entry): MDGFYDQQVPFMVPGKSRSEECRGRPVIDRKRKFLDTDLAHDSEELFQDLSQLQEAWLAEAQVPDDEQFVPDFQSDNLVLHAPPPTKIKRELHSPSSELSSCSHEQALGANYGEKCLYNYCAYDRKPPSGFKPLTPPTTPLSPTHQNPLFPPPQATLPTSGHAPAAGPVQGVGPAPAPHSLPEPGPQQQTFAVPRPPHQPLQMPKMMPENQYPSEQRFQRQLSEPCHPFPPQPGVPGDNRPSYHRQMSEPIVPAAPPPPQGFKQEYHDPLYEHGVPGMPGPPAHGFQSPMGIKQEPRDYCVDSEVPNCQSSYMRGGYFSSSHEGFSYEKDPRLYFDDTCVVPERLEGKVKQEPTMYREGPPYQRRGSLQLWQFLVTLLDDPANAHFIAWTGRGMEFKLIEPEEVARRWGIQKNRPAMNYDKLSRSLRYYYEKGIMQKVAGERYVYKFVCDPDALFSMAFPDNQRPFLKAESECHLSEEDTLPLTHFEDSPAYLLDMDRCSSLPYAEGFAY
sequence,measurement,setting,value
TCCTTA,binding signal,FLI1,"1.6 fold enrichment (6-mer frequency, TF over GST control)"
same,binding signal,ELK1,"1.38 fold enrichment (6-mer frequency, TF over GST control)"
same,binding signal,GABPA,"1.57 fold enrichment (6-mer frequency, TF over GST control)"
same,binding signal,ERG,"1.55 fold enrichment (6-mer frequency, TF over GST control)"
same,binding signal,ELF1,"1.66 fold enrichment (6-mer frequency, TF over GST control)"
same,binding signal,EHF,"1.71 fold enrichment (6-mer frequency, TF over GST control)"
same,binding signal,SPI1,"1.78 fold enrichment (6-mer frequency, TF over GST control)"
same,binding signal,SPIB,"1.7 fold enrichment (6-mer frequency, TF over GST control)"
same,binding signal,ELK3,"1.4 fold enrichment (6-mer frequency, TF over GST control)"
same,binding signal,FEV,"1.48 fold enrichment (6-mer frequency, TF over GST control)"
same,binding signal,ETV5,"1.52 fold enrichment (6-mer frequency, TF over GST control)"
same,binding signal,HSF1,"1.54 fold enrichment (6-mer frequency, TF over GST control)"
same,binding signal,SPIC,"1.66 fold enrichment (6-mer frequency, TF over GST control)"
same,binding signal,ELF4,"1.56 fold enrichment (6-mer frequency, TF over GST control)"
same,binding signal,ELK4,"1.41 fold enrichment (6-mer frequency, TF over GST control)"
same,binding signal,ETV2,"1.59 fold enrichment (6-mer frequency, TF over GST control)"
same,binding signal,ELF3,"1.43 fold enrichment (6-mer frequency, TF over GST control)"
same,binding signal,CRX,"1.83 fold enrichment (6-mer frequency, TF over GST control)"
same,binding signal,ETV1,"1.56 fold enrichment (6-mer frequency, TF over GST control)"
